# Experimental data taken from PubChem BioAssay AID492952 (Southern Research Specialized Biocontainment Screening …, 2010).
# In all, about 2,300 compounds went through this assay and about 1,500 (65%) were called active. The rule behind the calls is not given here. The set was probably picked from earlier hits. Some of the results follow. Measured potencies and affinities stand elsewhere.
# Assay: replicating M. tuberculosis growth inhibition, dose response, non-replicating M. tuberculosis project, H37Rv (AID 492952);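 note: Mycobacterium tuberculosis grown in culture; growth inhibition read after a week of incubation; 0% = bacteria alone untreated and 100% = bacteria with high antibiotic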
# Details: series mostly up to 50 µM; inhibition: at the top concentration
row,Structure (SMILES),inhibition
1,CCCCCCCC(=O)N/N=C(\C)c1ccc(O)cc1O,-8.78% (inactive)
2,CSC1=N/C(=C\c2ccc(Br)o2)C(=O)S1,5.39% (inactive)
3,O=C(N/N=C/c1cn[nH]c1-c1ccccc1)c1ccco1,1.45% (inactive)
4,CC(=O)Nc1cccc(-c2nc3ccccc3c(=O)o2)c1,7.03% (inactive)
5,O=C(NNC1CC(=O)N(c2ccccc2)C1=O)c1ccco1 (configuration not stated),-0.27% (inactive)
6,N[C@@H](Cc1ccccc1)c1nnc(SC/C=C/c2ccccc2)o1,7.63% (inactive)
7,O=C(NCCc1ccccc1)c1nc(-c2cccs2)no1,2.65% (inactive)
8,O=[N+]([O-])c1cncc([N+](=O)[O-])c1Nc1cccc(O)c1,28.7% (inactive)
9,O=S(=O)(NCc1cccnc1)c1ccc(Cl)c(Cl)c1Cl,-3.75% (inactive)
10,Clc1ccc(SCCOCCN2CCc3ccccc3C2)cc1,4.11% (inactive)
11,Clc1ccc(OCCCCN2CCc3ccccc3C2)cc1,15.9% (inactive)
12,CC1=NN(C(=O)c2ccccc2)C(O)(c2ccc(Br)cc2)C1 (configuration not stated),27.1% (inactive)
13,CC1=NN(C(=O)c2ccccc2Cl)C(O)(c2ccccc2)C1 (configuration not stated),1.28% (inactive)
14,CCc1ccc(N2C(=O)CC(N3CCC(C(=O)OC)CC3)C2=O)cc1 (configuration not stated),0.16% (inactive)
15,CCCCCCOc1ccc(N2C(=O)CC(N3CCN(C(=O)c4ccco4)CC3)C2=O)cc1 (configuration not stated),-5.2% (inactive)
16,CCOc1ccc(N2CC(=O)Nc3ccccc3NCC2=O)cc1,5.63% (inactive)
17,CCCOc1ccc(N2C(=O)CC(N3CCCC(C(=O)N4CCCC4)C3)C2=O)cc1 (configuration not stated),-0.96% (inactive)
18,COc1ccc(OC(=O)C2CC(=O)N(c3ccc(C)cc3)C2)cc1 (configuration not stated),25.1% (inactive)
19,C#CCOc1coc(COC(=O)c2ccccc2)cc1=O,-6.59% (inactive)
20,CSC1=N/C(=C\c2ccc3c(c2)OCO3)C(=O)S1,-2.2% (inactive)
21,O=C1CC(N2CCC(c3nc4ccccc4o3)CC2)C(=O)N1 (configuration not stated),-3.04% (inactive)
22,NC(=O)/C(=N\OC(=O)c1ccco1)c1nc(-c2ccc(Br)cc2)cs1,7.99% (inactive)
23,Cc1[nH]n(-c2ccccc2)c(=O)c1C=Nc1cnc2ccccc2c1,0.8% (inactive)
24,C/C(=N\NC(=O)CCc1ccccc1)C1C(=O)c2ccccc2C1=O,2.42% (inactive)
25,CC(C)(C)c1ccc(S(=O)(=O)NNC(=O)c2cc3ccccc3[nH]2)cc1,-2.17% (inactive)
26,Cc1ccc(S(=O)(=O)NCc2ccc(C(=O)NCCCN3CCC(Cc4ccccc4)CC3)cc2)cc1,8.86% (inactive)

row,Structure (SMILES),inhibition
1,CN(C)CCC(=O)N1c2ccccc2Sc2ccc(C(F)(F)F)cc21,-0.36% (inactive)
2,Oc1ccc(Br)cc1-c1ccn[nH]1,11.7% (inactive)
3,Cc1ccc(C(C)NC(=O)c2cc3ccccc3oc2=O)cc1C (configuration not stated),-6.44% (inactive)
4,CC(NC(=O)c1cc2ccccc2oc1=O)c1ccccc1 (configuration not stated),2.61% (inactive)
5,O=C(NC1CCOc2ccccc21)c1ccc(Cl)nc1 (configuration not stated),-5.08% (inactive)
6,CCOc1ccc(NC(=O)COc2ccc3c(c2)OCO3)cc1,11% (inactive)
7,O=C(Nc1ccc([N+](=O)[O-])cc1)c1ccc(Cn2cc([N+](=O)[O-])cn2)cc1,-2.2% (inactive)
8,C=CCOc1ccc(CNCCO)cc1OCC,6.25% (inactive)
9,CC(C)(C)c1cc(CN2CCN(CCO)CC2)cc(C(C)(C)C)c1O,2.66% (inactive)
10,CCn1c(O)c(C(=O)CC2NCCc3ccccc32)c(=O)n(CC)c1=S (configuration not stated),5.15% (inactive)
11,Cc1ccc2nc(NC(=O)COC(=O)c3ccc(Br)o3)sc2c1,-1.01% (inactive)
12,O=C(NNc1nc2ccccc2s1)Nc1ccc(F)cc1,-2.93% (inactive)
13,Cc1ccc(CNC(=O)c2cnccn2)cc1,-4.77% (inactive)
14,CCN(CC)c1ccc(NC2CC(=O)N(CCc3ccc(OC)cc3)C2=O)cc1 (configuration not stated),6.5% (inactive)
15,CC(C)(C)c1csc(NC(=O)c2ccccc2O)n1,1.64% (inactive)
16,O=C(NCc1ccc2c(c1)OCO2)c1ccc(Cl)s1,-0.4% (inactive)
17,CCCNC(=O)N1CCC(c2ccc3c(c2)OCO3)CC1,-0.57% (inactive)
18,Cc1ccc(NC(=O)COc2ccc3c(c2)CCC3)nc1,24.1% (inactive)
19,O=C(CN1CCN(c2ccccc2O)CC1)Nc1ccc2c(c1)CCC2,4.17% (inactive)
20,O=C1C=CC(=O)N1N(c1ccccc1)c1ccccc1,-5.47% (inactive)
21,COc1ccc(C(=O)NNC2=C(C(=O)C(F)(F)F)CCC2)cc1,3.23% (inactive)
22,CC1C/C(=N/N2C(=O)CSC2=S)CC(C)(C)C1 (configuration not stated),-2.91% (inactive)
23,O=C(CN1CCN(c2ccc([N+](=O)[O-])cc2)CC1)Nc1ccccn1,-1.52% (inactive)
24,Fc1ccc(N2CCN(Cc3nnc(-c4ccccc4)o3)CC2)cc1,6.29% (inactive)
25,O=C1CC(N2CCN(c3ccc(F)cc3)CC2)C(=O)N1Cc1ccccc1 (configuration not stated),-0.37% (inactive)
26,O=C1CCCC(O)=C1C=Nc1ccc2c(c1)oc1ccccc12,20.6% (inactive)

row,Structure (SMILES),inhibition
1,CCOC(=O)c1ccc(N=CC2=C(O)CC(C)(C)CC2=O)cc1,10.5% (inactive)
2,C/C(=N\NC(=O)c1nn(C)cc1Cl)c1ccncc1,-4.13% (inactive)
3,O=C(Nc1ccc(Cl)cc1)C1CCCC1,1.54% (inactive)
4,CSc1nc(=S)cc(C)[nH]1,5.22% (inactive)
5,CCOC(=O)Cn1cc(C#N)c2ccccc21,14.6% (inactive)
6,CSc1nnc(Cc2ccc3c(c2)OCO3)o1,19.4% (inactive)
7,CC(C)c1ccc(OCC(=O)NC2=NCCS2)cc1,-0.2% (inactive)
8,O=S(=O)(Nc1nccs1)c1ccc(NCc2cc(Br)cc(Br)c2O)cc1,-4.18% (inactive)
9,COc1cc(C=O)ccc1OCCOCCOc1ccc(Cl)cc1,3.59% (inactive)
10,Cc1cccnc1NC(=O)C1COc2ccccc2O1 (configuration not stated),3.27% (inactive)
11,Cc1ccccc1NC(=O)C1COc2ccccc2O1 (configuration not stated),1.97% (inactive)
12,COc1ccc(NC(=O)C2COc3ccccc3O2)cc1 (configuration not stated),3.23% (inactive)
13,CC(=O)c1cccc(NC(=O)C2COc3ccccc3O2)c1 (configuration not stated),1.76% (inactive)
14,CCc1ccccc1NC(=O)C1COc2ccccc2O1 (configuration not stated),7.64% (inactive)
15,O=C(COC(=O)c1ccccc1)NCc1cccs1,6.1% (inactive)
16,CCN(CC)C(=O)c1sc2nc(-c3ccccc3)ccc2c1N,8.17% (inactive)
17,C=CCn1c(O)c(C(C)=Nc2ccc(C(=O)OCC)cc2)c(=O)[nH]c1=O,6.12% (inactive)
18,Cc1cc(C)c2c(=O)n(CC(=O)Nc3cccc(Cl)c3C)sc2n1,3.34% (inactive)
19,CC1CCc2c(sc3nc(CSc4ncn[nH]4)[nH]c(=O)c23)C1 (configuration not stated),-0.8% (inactive)
20,Cc1ccc(CC(=O)Nc2ccc(Cl)cn2)cc1,0.6% (inactive)
21,Cc1ccc(NC(=O)CN(C)CC(=O)Nc2ccc(F)c(Cl)c2)cc1,6.56% (inactive)
22,COc1ccc(N2C(=O)CC(Sc3nc4ccccc4s3)C2=O)cc1OC (configuration not stated),-5.21% (inactive)
23,Cc1nc2ccc(NC(=O)COc3cccc(F)c3)cc2s1,16.1% (inactive)
24,N#Cc1cc(N)ccc1-n1cccc1,1.99% (inactive)
25,CCN1C(=O)CC(N2CCC(c3nc4ccccc4[nH]3)CC2)C1=O (configuration not stated),-1.46% (inactive)
